Experimental data as given in the supplement of paper PMC6555819.

The sequences below were run on VDR:RXRa (NR concentration 270 nM, RXRa partner concentration 90 nM) (assay: PBM binding z-score (relative to random genomic background probes); higher = stronger binding; sequences stand for … in GC…GCGATTGACAGCGTAGAATGAAGG).
Procedure: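 Protein-binding microarray (Agilent 4x180K custom design, double-stranded 60-nt probes: 5' GC cap, 34-nt variable region, 24-nt constant primer region; full probe sequence given). Purified or IVT nuclear receptor:RXRα heterodimers (3:1 NR:RXRα, mostly 270:90 nM) or homodimers were incubated for 1 h in PBS with 2% milk and no ligand, then detected with Alexa488 antibodies. Fluorescence from o1-orientation probes (~5 replicates averaged) was converted to z-scores against 500 random hg19 background probes. Variable regions are seed direct-repeat (DR0–DR5) sites, all their single-nucleotide variants and half-site ablations.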
GCTGCTAGGTCAGGTTCGTCAGCTAACGGGTACG gave a PBM binding z-score of 1.44. With TAGCCTATGTCATTCAGGGGCCAGTATAGAAAGC the PBM binding z-score was -0.286. CTCGAAAGGTCGGTTGAGGTGAGTATGCGGATAA gave a PBM binding z-score of 2.15. Work on ATATGGAGGTTACATCCGGGTCATTCAGGCTATG yielded a PBM binding z-score of 5.05. CCTAGCAGGCCAGGGTGACTCAAGCATTTCGCTT was tested, and the PBM binding z-score was -0.639. CGTCAAAGTTCAACTAAGGTAACGTACAGCACGC gave a PBM binding z-score of 4.64. Sequence CTACCAAGGTGTACAAGGTCGTTGATTACTATTC has a PBM binding z-score of 2.39. GTTAGTTGGTCAGTAAAAGGTCACACACCGGTCG gave a PBM binding z-score of 4.28. Sequence ATATGAAGGTTAGCTGGGGTCATTCAGACTAGGC has a PBM binding z-score of 6.61. Work on TCATATAGGTAATACAGGTGAAAGTCGGCATCTA yielded a PBM binding z-score of 1.31. Work on GCGACTGGGGCATAGCAGGTTACCATAAGGTTGG yielded a PBM binding z-score of -0.336. With CCGACCGGGGCATAAGGTTACCATAAGCCAGCCC the PBM binding z-score was 0.666. In the case of TCGAGTAGGTTAGGGCCATTCAGAATGGCGTCGA, the PBM binding z-score is reported as -0.353. With ACTAGCAGGCCTAGGGTCACTCAAGATTAGTCCG the PBM binding z-score was 2.03. GATGCAGGGTCAGCTAGAGGCCAGAGTATGGAAA was tested, and the PBM binding z-score was 3.11. For TGAATGAGGTTAAAGATCAGCGAACGTGGCGTCG, the PBM binding z-score was 1.75. With GCGACTGGGGCATCAGCAGGTAACCATAACTTAA the PBM binding z-score was -0.245. For AGAATGAGGTTATGATCAGGGAAACAGAATACAT, the PBM binding z-score was 1.11. For TCTTGTAGATCAGCAGGTTAAGCAAGCTGGCCAA, the PBM binding z-score was 0.275. In the case of AATACAGGGTCATCGTAGGCCAGAATACGCACAG, the PBM binding z-score is reported as 5.15. Work on CGTCAATGTTCAACTAAGGTAACGTAAAGCACGC yielded a PBM binding z-score of 0.565. In the case of GCAGACAGGTGAAACGCAGGTAACCCAGGGTGGC, the PBM binding z-score is reported as -0.517. Sequence CAAACTAGATCAAAGGTCAAAGTCGAGCCAACCA has a PBM binding z-score of 4.93. TAGCCTAGGTCTGATCGGGCCAGTATACGCTATA was tested, and the PBM binding z-score was -0.771. GCTTGTAGATCAAGGCTAAGAAAGACTAAGCTAA was tested, and the PBM binding z-score was -0.679. In the case of AGAACGAGGACACGCTGAGTTGATAGCAGAGTAG, the PBM binding z-score is reported as 0.161. For GCGACTGGGGCAAACCAGGTTACCATAAGGTTGG, the PBM binding z-score was 0.416. AGAATGAGGTTACCAAAGATCCGGGAAACGCTTG showed a PBM binding z-score of 1.16. Sequence AGAACGAGGGCACGCTGAATTGATAGCAGAGTAG has a PBM binding z-score of 0.557. CGAGACAGGTGAGAAGGTAACTCAGCCTCGATTA showed a PBM binding z-score of -0.375. CAAACTCGGTCACGAAAGGTCAAAGTCGAATGAC showed a PBM binding z-score of 5.86. For TCTTGTAGATCAATAGAGGTTAGGAAAGTGCGCT, the PBM binding z-score was 1.05. In the case of GGTCGGAGGACAAGGTCAGAGCTTTGTCCGTAGA, the PBM binding z-score is reported as 1.78. Work on GGAACGAGGGCATTCGAGTTGATTGCATGGCGAT yielded a PBM binding z-score of 3.81. In the case of ATCTCTAGGTAACGAAGTTCAGTGAATGCCGAAC, the PBM binding z-score is reported as 2.56. TGTTGTAGATCAAAGGTTAAGAAAGCCGAAGCCT gave a PBM binding z-score of 1.44. Sequence GCTAGCAGGCCATTTGGATCACTCAATGACGGGC has a PBM binding z-score of -0.73. In the case of AGAACGAGGGCAATGAGCTGATAGCACGGGTGGC, the PBM binding z-score is reported as -0.0572. Sequence TAGCCTAGGTCATGGGCCATTATACCACGCGAAC has a PBM binding z-score of 2.27. Sequence CGCCCAAGGTCAGAGAGGTCAGTGAATGCCGAGT has a PBM binding z-score of 7.36.
